Molecules are shown by their SMILES. Results filed as inconclusive are left out. The source made the active and inactive calls. Calls come from the whole dose curve; as a rule, active = well fitted inhibition curve with a large enough effect; inconclusive = small, poorly fitted or top-dose-only effect; inactive = flat fitted curve, though single readings scatter.

The source of these data is PubChem BioAssay (NCATS).

What all share (test): qHTS profiling for inhibitors of Plasmodium falciparum proliferation (AID 504749); note: nearly all actives have a fitted effect of over 60% in size
Common to all, as to conditions: P. falciparum in erythrocytes, SYBR Green DNA, 72 h; series mostly up to 28.7 µM
Background: In qHTS, concentration-response curves come from the screen itself.

One assay relates to CP237. In outline:
(§1)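 Parasite proliferation within erythrocytes, 72 h exposure. Endpoint: SYBR Green I fluorescence after overnight lysis at room temperature. Controls: 0.29 uM artemisinin, DMSO.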

In another assay the test system is CP238. The method in brief: as §1
The next assay relates to CP247. In outline:
as §1

The subject of the next assay is CP250. The method in brief:
as §1

For the next assay, the system named is CP252. In outline:
as §1

A further assay relates to CP256. In outline:
as §1

The subject of a further assay is CP260. The method in brief: as §1
The test system of another assay is CP262. In outline: as §1
A further assay concerns CP265. The method in brief: as §1
The subject of another assay is CP266. In outline:
as §1

The test system of another assay is CP268. In outline:
as §1

The next assay has as its system CP269. The method in brief:
as §1

Another assay concerns CP286. The method in brief:
as §1

The next assay has as its system CP291. The method in brief:
as §1

Another assay concerns CP297. In outline:
as §1

For another assay, the system named is CP305. In outline:
as §1

The test system of a further assay is CP315. The method in brief:
as §1

The next assay relates to CP325. In outline: as §1
For the next assay, the system named is CP329. The method in brief: as §1
The test system of another assay is CP335. The method in brief: as §1
Potency is the fitted concentration of half-maximal effect.

With `NCCC(O)(P(=O)(O)O)P(=O)(O)O`, the Potency result with CP237, in the assay on CP238, in the assay on CP247, with CP250, with CP252 and in the assay with CP256 was “inactive” each time. Further, the Potency entry with CP260, in the assay with CP262, in the assay on CP265, in the assay with CP266, in the assay with CP268 and in the assay with CP269 was “inactive” throughout. Further, the Potency result in the assay on CP286, with CP291, with CP297, with CP305, in the assay on CP315 and in the assay with CP325 was “inactive” in each case. Besides, the Potency entry in the assay with CP329 and in the assay on CP335 was “inactive” in each case.
For the molecule `COc1cc(NS(C)(=O)=O)ccc1Nc1c2ccccc2nc2ccccc12`, the Potency is 1.58 µM (active) in the assay with CP237; 4.47 µM (active) in the assay on CP238; 1.26 µM (active) with CP247; 1.58 µM (active) in the assay with CP250; 0.891 µM (active) with CP252; 1 µM (active) with CP256. Further, the Potency in the assay on CP260 is 1 µM (active); in the assay on CP262 it was 3.79 µM (active); in the assay on CP265 it was 1 µM (active); with CP266 it was 5.36 µM (active); in the assay on CP268, 3.38 µM (active); with CP269, 4.78 µM (active). The Potency was 2 µM (active) in the assay on CP286; 1.69 µM (active) in the assay with CP291; 4.78 µM (active) in the assay on CP297; 3.38 µM (active) in the assay with CP305; 6.75 µM (active) with CP315; 4.26 µM (active) in the assay on CP325. Also, the values for the Potency in the assay with CP329 and in the assay with CP335 were 4.78 µM (active) and 4.26 µM (active), respectively.
For the molecule `C[N+]1(CCCCC[N+]2(C)CCCC2)CCCC1`, the Potency result in the assay with CP237, in the assay with CP238, in the assay with CP247, with CP250, in the assay on CP252 and in the assay with CP256 was “inactive” in each case. In addition, the Potency entry with CP260, in the assay with CP262, with CP265, in the assay on CP266, in the assay with CP268 and in the assay on CP269 was “inactive” throughout. For the same molecule, the Potency result in the assay on CP286, in the assay with CP291, in the assay on CP297, in the assay on CP305, in the assay on CP315 and with CP325 was “inactive” each time. The Potency entry with CP329 and with CP335 was “inactive” each time.
As for `CC(=O)OCC(=O)NCCCOc1cccc(CN2CCCCC2)c1`, the Potency entry in the assay on CP237, in the assay on CP238, in the assay with CP247, with CP250, in the assay on CP252 and in the assay with CP256 was “inactive” throughout. Also, the Potency result in the assay on CP260, in the assay on CP262, in the assay on CP265, in the assay with CP266, with CP268 and in the assay on CP269 was “inactive” each time. In addition, the Potency result with CP286, with CP291, in the assay on CP297, in the assay on CP305, with CP315 and with CP325 was “inactive” in each case. For the same molecule, the Potency entry with CP329 and in the assay on CP335 was “inactive” throughout.
As to `CN1C(CCl)Nc2cc(Cl)c(S(N)(=O)=O)cc2S1(=O)=O` (stereo not given), the Potency result with CP237, in the assay on CP238, in the assay on CP247, in the assay with CP250, in the assay on CP252 and in the assay with CP256 was “inactive” each time. In addition, the Potency entry in the assay with CP260, in the assay with CP262, with CP265, in the assay on CP266, with CP268 and in the assay with CP269 was “inactive” in each case. Further, the Potency entry with CP286, in the assay with CP291, in the assay on CP297, in the assay with CP305, with CP315 and in the assay with CP325 was “inactive” each time. Further, the Potency result in the assay with CP329 and with CP335 was “inactive” each time.
Turning to `O=C1OC(c2ccc(O)cc2)(c2ccc(O)cc2)c2ccccc21`, the Potency result in the assay on CP237, with CP238, in the assay with CP247, in the assay with CP250, with CP252 and in the assay on CP256 was “inactive” in each case. Moreover, the Potency entry in the assay on CP260, with CP262, in the assay on CP265, in the assay on CP266, with CP268 and in the assay with CP269 was “inactive” throughout. Also, the Potency result with CP286, with CP291, with CP297, in the assay on CP305, in the assay on CP315 and with CP325 was “inactive” each time. Moreover, the Potency result in the assay with CP329 and in the assay on CP335 was “inactive” throughout.
Turning to `Cc1c(C(N)=O)cc([N+](=O)[O-])cc1[N+](=O)[O-]`, the Potency result in the assay with CP237, with CP238, in the assay with CP247, in the assay with CP250, in the assay with CP252 and with CP256 was “inactive” throughout. Further, the Potency result in the assay with CP260, in the assay with CP262, in the assay on CP265, in the assay on CP266, in the assay on CP268 and in the assay on CP269 was “inactive” in each case. The Potency entry in the assay on CP286, in the assay on CP291, with CP297, in the assay with CP305, in the assay on CP315 and with CP325 was “inactive” each time. Further, the Potency result in the assay on CP329 and in the assay with CP335 was “inactive” each time.
As for `COC1=CC(=O)C[C@@H](C)[C@]12Oc1c(Cl)c(OC)cc(OC)c1C2=O`, the Potency result with CP237, with CP238, in the assay on CP247, with CP250, in the assay on CP252 and with CP256 was “inactive” in each case. The Potency result in the assay on CP260, in the assay with CP262, with CP265, in the assay with CP266, in the assay on CP268 and in the assay on CP269 was “inactive” each time. Also, the Potency entry in the assay on CP286, with CP291, in the assay with CP297, with CP305, in the assay with CP315 and in the assay on CP325 was “inactive” throughout. For the same molecule, the Potency result in the assay with CP329 and with CP335 was “inactive” throughout.
In the case of `CN=C(NC#N)NCCSCc1csc(N=C(N)N)n1`, the Potency result in the assay with CP237, in the assay with CP238, with CP247, in the assay with CP250, in the assay with CP252 and with CP256 was “inactive” in each case. The Potency entry with CP260, in the assay on CP262, in the assay on CP265, with CP266, in the assay on CP268 and in the assay with CP269 was “inactive” in each case. Moreover, the Potency entry in the assay on CP286, in the assay with CP291, in the assay on CP297, in the assay with CP305, in the assay with CP315 and with CP325 was “inactive” each time. Moreover, the Potency entry in the assay on CP329 and in the assay on CP335 was “inactive” in each case.
For the molecule `O=C(O)c1cc2cc(Cc3cccnc3)ccc2o1`, the Potency result in the assay with CP237, with CP238, in the assay on CP247, with CP250, with CP252 and in the assay on CP256 was “inactive” in each case. Further, the Potency result with CP260, in the assay on CP262, in the assay on CP265, in the assay on CP266, in the assay with CP268 and in the assay on CP269 was “inactive” in each case. For the same molecule, the Potency entry with CP286, with CP291, in the assay on CP297, with CP305, in the assay on CP315 and in the assay with CP325 was “inactive” throughout. Also, the Potency result in the assay with CP329 and in the assay on CP335 was “inactive” throughout.
On to `O=C(O)CNC(=O)c1ccccc1`, for which the Potency entry in the assay with CP237, in the assay with CP238, in the assay with CP247, in the assay with CP250, with CP252 and in the assay with CP256 was “inactive” each time. For the same molecule, the Potency result in the assay with CP260, in the assay on CP262, with CP265, with CP266, with CP268 and in the assay on CP269 was “inactive” throughout. For the same molecule, the Potency entry with CP286, in the assay with CP291, in the assay with CP297, with CP305, in the assay with CP315 and in the assay with CP325 was “inactive” in each case. Further, the Potency entry in the assay with CP329 and in the assay with CP335 was “inactive” in each case.
For `COc1ccc(C2C(=O)c3ccccc3C2=O)cc1`, the Potency entry in the assay with CP237, with CP238, in the assay with CP247, with CP250, in the assay on CP252 and with CP256 was “inactive” in each case. Also, the Potency entry with CP260, with CP262, with CP265, in the assay on CP266, in the assay on CP268 and in the assay with CP269 was “inactive” throughout. The Potency entry in the assay on CP286, with CP291, in the assay with CP297, in the assay with CP305, in the assay on CP315 and in the assay on CP325 was “inactive” in each case. The Potency entry in the assay on CP329 and in the assay with CP335 was “inactive” each time.
For the molecule `CCC(=O)c1c(O)cc(O)cc1O`, the Potency result with CP237, in the assay with CP238, in the assay with CP247, in the assay with CP250, in the assay with CP252 and with CP256 was “inactive” each time. For the same molecule, the Potency entry in the assay with CP260, in the assay with CP262, with CP265, in the assay with CP266, with CP268 and in the assay with CP269 was “inactive” in each case. In addition, the Potency result in the assay with CP286, in the assay on CP291, in the assay on CP297, with CP305, with CP315 and with CP325 was “inactive” each time. The Potency result with CP329 and in the assay on CP335 was “inactive” each time.
